Source: PubChem BioAssay

Test: S. cerevisiae growth modulation with rapamycin, primary screen, strain BY4716, OD600, 96 h (AID 1091); also: test concentration not given here
Conditions: higher = more signal, called active from +8 up or from −8 down

z-score, inactive:
CC[C@@H]1[C@@H]2C3C(=O)N(CC)C(=O)C3CC(=O)[C@@H]2[C@H](c2ccc(C)cc2)N1S(=O)(=O)c1ccc(C)cc1 (stereo partly drawn) 0.336, COCCOC(=O)N1C(=O)[C@@]2(c3cc(C#CCCO)ccc31)[C@H](C(=O)NC[C@H](O)c1ccccc1)[C@H]1C(=O)O[C@H](c3ccccc3)[C@H](c3ccccc3)N1[C@@H]2c1ccccc1OCCO 2.4, C=CCOC(=O)[C@@H]1[C@H]2C(=O)O[C@H](c3ccccc3)[C@H](c3ccccc3)N2[C@H](c2ccc(OCCOC(=O)[C@@H]3C[C@@H]4C(=O)N[C@@H](CCCCNC(C)=O)C(=O)N4[C@@H]3c3ccc(O)cc3)cc2)[C@@]12C(=O)Nc1ccc(I)cc12 2.96, CC(C)CCC[C@@H](C)[C@H]1CC[C@@]2(C)C3=C(CC[C@]12C)[C@@]1(C)CC[C@H](OC(=O)c2ccc(N)cc2)C(C)(C)C1CC3 (stereo partly drawn) -0.246, CCCN1C(=O)[C@@H]2Cc3c([nH]c4ccccc34)[C@@H](c3cccc(O)c3)N2C1=O 0.385, C=CCN1C(=O)[C@@]2(O[C@@H](CCn3cc([C@H](O)c4ccccc4)nn3)[C@H]([Si](C)(C)c3ccc(OC)cc3)[C@H]2C)c2cc(NC(=O)c3ccc(OC)cc3)ccc21 0.7, COc1ccc([Si](C)(C)[C@@H]2[C@@H](CC(=O)N(CCO)Cc3ccccc3)O[C@]3(C(=O)N(Cc4ccc(N5CCOC5=O)cc4)c4ccccc43)[C@H]2C)cc1 2.92, COCCOC(=O)N1C(=O)[C@@]2(c3cc(C#Cc4ccc(OC)cc4)ccc31)[C@H](C(=O)N1CCc3cc(OC)c(OC)cc3C1)[C@H]1C(=O)O[C@H](c3ccccc3)[C@H](c3ccccc3)N1[C@@H]2c1ccc(O)cc1 2.29
